Compound activity (PubChem)
The list is not random: actives were taken first. Their share in the collection is about 4.7%.
RecA intein inh: Mtb RecA intein splicing inhibition; cell-free RecA intein splicing, fluorescence; 290,000 compounds, 0.75% hits; AID 2221; inhibition, % (concentration not given with the values); in the data active means inhibition above about 30%;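 further: 0% = vehicle wells and 100% = reference inhibitor control wells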
3CLpro inhibitor: SARS-CoV 3CLpro protease inhibition. P0C6X7. recombinant SARS-CoV 3CLpro, quenched FRET peptide cleavage. inhibition, % at 6 µM. 290,000 compounds, 0.14% hits; in the data active means inhibition above about 12%
FBA Mtb inh: Mtb fructose-bisphosphate aldolase inhibition. P9WQA3. purified M. tuberculosis FBA, fluorescence read-out. inhibition, % at 1 µM. 360,000 compounds, 2.3% hits. AID 588726;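 further: 0% = vehicle and 100% = reference inhibitor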
Target sequence (P9WQA3 whole entry, looked up): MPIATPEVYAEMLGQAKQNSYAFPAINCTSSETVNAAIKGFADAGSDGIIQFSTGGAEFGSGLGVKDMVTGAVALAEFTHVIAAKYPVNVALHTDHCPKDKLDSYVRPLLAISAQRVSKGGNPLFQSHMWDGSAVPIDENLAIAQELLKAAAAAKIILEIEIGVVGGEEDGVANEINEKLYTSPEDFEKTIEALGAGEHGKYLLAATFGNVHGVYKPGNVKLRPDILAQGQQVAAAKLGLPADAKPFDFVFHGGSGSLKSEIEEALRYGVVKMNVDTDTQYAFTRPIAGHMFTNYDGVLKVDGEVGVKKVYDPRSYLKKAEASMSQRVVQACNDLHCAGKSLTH
GDH-TPI counter-1: inhibits GDH-TPI coupling enzymes, artifact for Mtb FBA screen. GDH-TPI coupled enzyme counterscreen, NADH absorbance. inhibition, % at 4.8 µM. 360,000 compounds, 1.2% hits. AID 588335; in the data active means inhibition above about 30%;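 further: 0% = DMSO wells and 100% = wells lacking the enzyme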
CCHF vOTU inh: blocks the CCHF virus ovarian tumor domain protease | CCHFV vOTU protease, Pep-AMC fluorescence | 370,000 compounds, 0.55% hits | AID 651958 | inhibition, % at 11.5 µM; in the data active means inhibition above about 30%; further: 0% = vehicle wells with enzyme and 100% = no enzyme wells
DUSP3 inh: DUSP3 (human) phosphatase inhibition; P51452; 290,000 compounds, 0.52% hits; recombinant VHR phosphatase, pNPP absorbance; AID 1654; inhibition, % at 13.3 µM; in the data active means inhibition above about 50%
Target sequence (P51452 whole entry, looked up): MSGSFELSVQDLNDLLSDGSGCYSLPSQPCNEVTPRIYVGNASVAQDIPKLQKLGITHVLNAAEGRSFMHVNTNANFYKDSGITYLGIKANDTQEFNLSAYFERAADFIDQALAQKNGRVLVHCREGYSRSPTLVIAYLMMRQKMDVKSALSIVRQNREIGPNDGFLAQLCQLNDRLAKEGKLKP
Mtb FBA confirm: confirmation of M. tuberculosis fructose-bisphosphate aldolase inhibitors; shares compounds with FBA Mtb inh; purified M. tuberculosis FBA, fluorescence read-out; inhibition, % at 1 µM; 5,600 compounds, 78% hits;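 further: 0% = vehicle wells and 100% = reference inhibitor wells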
GDH-TPI counter-2: counter-screen for M. tuberculosis FBA inhibitors: GDH-TPI coupled enzyme inhibition; shares compounds with FBA Mtb inh; GDH-TPI coupled enzyme counterscreen, fluorescence; inhibition, % at 1 µM; 5,600 compounds, 81% hits; in the data active means inhibition above about 10%
GDH-TPI dose: counter-screen for M. tuberculosis FBA inhibitors: GDH-TPI dose response | shares compounds with FBA Mtb inh | GDH-TPI coupled enzyme assay, fluorescence, artifact counterscreen | IC50, µM | 170 compounds, 79% hits | AID 652145; call rule not given here
* marks the source's active call; other numbers are inactive results; nt = no result given; + = active, no number. Unless noted, no stated cut-off is given here; in the data, active means inhibition above about 27%; inactive means the rest.

SMILES | RecA intein inh | 3CLpro inhibitor | FBA Mtb inh | GDH-TPI counter-1 | CCHF vOTU inh | DUSP3 inh | Mtb FBA confirm | GDH-TPI counter-2 | others
Cc1c(C)c2ccc(OCC(=O)Nc3ccc(S(N)(=O)=O)cc3)c(C)c2oc1=O | 2 | -2 | 41* | 12 | -1 | -22 | 78* | 73*
COc1ccc(C2Nc3ccccc3NC3=C2C(=O)CC(C)(C)C3)cc1 (stereo unspecified) | -4 | 0 | 2 | 11 | 6 | 19 | nt | nt
CC(C)(C)OC(=O)[C@H](Cc1ccccc1)NC(=O)c1ncn2c1c(=O)[nH]c1ccc(Br)cc12 | nt | nt | 2 | 8 | -10 | nt | nt | nt
Cc1cccc(NC(=O)Nc2cc(C)cc(C)n2)c1 | nt | 4 | 3 | -5 | 2 | -8 | nt | nt
Nc1ccccc1C(=O)NCCCN1CCOCC1 | -1 | 3 | 67* | 9 | -29 | 18 | 76* | 76*
COc1ccccc1CNC(=O)COC(=O)c1nccnc1N | 1 | 10 | 48* | 0 | -41 | 10 | 9 | -6
Cc1ccc2c(c1)c1c(c(=O)n(-c3ccccc3)c(=O)n1CC(=O)NCC1CCCO1)n2C (stereo unspecified) | -1 | -1 | 56* | -3 | -8 | 10 | 76* | 52*
CC(=O)c1c(C)[nH]c(C(=O)CN(C)CC(=O)Nc2ccccc2Cl)c1C | nt | nt | 0 | 8 | 7 | nt | nt | nt
O=c1[nH]c2cc3c(cc2cc1C(c1nnnn1C1CCCC1)N1CCSCC1)OCCO3 (stereo unspecified) | 0 | -2 | 31* | 16 | -29 | 2 | 144* | 91*
C(=C\c1nc2ccccc2[nH]1)/c1ccccc1 | 2 | 4 | 32* | 37* | -48 | 17 | + | +
Cc1cc(OC(C)C(=O)NCC(O)c2ccccc2)c2c(C)cc(=O)oc2c1 (stereo unspecified) | -1 | 2 | 71* | 11 | -2 | 0 | 111* | 98*
CC1SC(c2cccc(Cl)c2)NC1=O (stereo unspecified) | 1 | -1 | 1 | -7 | -5 | 13 | nt | nt
O=C(CNC1CCCCC1)Nc1cc(S(=O)(=O)N2CCOCC2)ccc1Cl | 1 | 2 | 106* | 3 | -12 | 30 | + | +
CC1(C)CC(=O)C2=C(C1)NC(=O)NC2c1ccccc1 (stereo unspecified) | -2 | 1 | 4 | 1 | -11 | 9 | nt | nt
COc1ccc(CCNC(=O)c2cc(C3CC3)nc3c2cnn3C(C)C)cc1OC | nt | nt | 5 | 8 | -2 | nt | nt | nt
COc1cccc(C2C(C#N)=C(C)NC3=C2C(=O)CC(C)(C)C3)c1 (stereo unspecified) | -14 | 2 | 93* | 7 | -125 | -8 | + | 183*
COc1ccc(OCCCC(=O)OCC(=O)Nc2ccc(Cl)cn2)cc1 | 1 | nt | -2 | 3 | -3 | nt | nt | nt
CSc1nc2c(c(=O)[nH]c(=O)n2C)n1Cc1ccccc1 | 0 | -6 | -1 | 8 | 3 | 1 | nt | nt
O=C(NCCCCO)c1ccc2c3c(cccc13)CC2 | 2 | 0 | 64* | 7 | -5 | 44 | -2 | -3
Cc1cc(-c2ccccc2)n2nc(N)nc2n1 | -4 | 0 | 34* | 2 | -25 | 11 | 97* | 76*
Cc1cc(NC(=O)CCSc2nc(-c3ccco3)cc(C(F)(F)F)n2)no1 | 0 | 2 | -5 | 10 | 2 | 36 | nt | nt
CCCC[n+]1ccn(-c2nc3ccccc3nc2[N-]S(=O)(=O)c2ccccc2)c1 | -5 | 3 | 33* | 14 | -25 | -4 | + | 197*
CCN1CCCCC(NC(=O)c2ccc(Cl)cc2Cl)C1=O (stereo unspecified) | nt | nt | nt | nt | -6 | nt | nt | nt
CCCOc1ccccc1C1NC(=O)NC(C)=C1C(=O)OCCOCC (stereo unspecified) | -1 | 0 | -2 | -4 | 8 | 26 | nt | nt
COCCn1cc(C(=O)NCCCN2CCC(C)CC2)c2c3ccccc3n(C)c2c1=O | nt | 1 | 28* | 12 | -8 | 9 | + | +
SMILES | RecA intein inh | 3CLpro inhibitor | FBA Mtb inh | GDH-TPI counter-1 | CCHF vOTU inh | DUSP3 inh | Mtb FBA confirm | GDH-TPI counter-2 | others
C#CCN(Cc1ccco1)C(=O)c1nnc2c3cc(OC)ccc3n(S(=O)(=O)c3ccc(OC)cc3)c2n1 | nt | nt | nt | nt | -1 | nt | nt | nt
CC1=C(C(=O)Nc2ccc(CC(=O)NCc3ccccc3C)cc2)SCCO1 | 2 | -3 | -2 | 1 | 14 | 23 | nt | nt
Cc1cc(Cl)ccc1-c1nc(NCc2ccccc2)nc2ccsc12 | nt | nt | 14 | 3 | 5 | nt | nt | nt
CCOc1c2ccoc2nc2c(OC)c(OC)ccc12 | 0 | 3 | 67* | 13 | -46 | 7 | + | 175*
COCOc1ccc(-c2cc(=O)c3c(OCOC)cc(OCOC)cc3o2)cc1 | -1 | nt | 64* | 21 | nt | nt | 106* | 64*
Cc1nn(CCC(=O)O)c2nc(-c3cccnc3)cc(C(F)(F)F)c12 | 0 | -2 | 26 | 10 | -16 | 32 | nt | nt
C=CCNC(=O)c1c(N)n(CCN2CCOCC2)c2nc3ccccc3nc12 | -94 | -3 | 51* | 19 | -66 | 24 | 38* | 27*
N=c1oc2ccc3ccccc3c2cc1C(N)=S | -114 | 2 | 104* | 5 | -141 | 4 | 33* | 17*
COC(=O)c1nc(C(=O)OC)c(C(=O)OC)nc1C(=O)OC | -2 | -6 | 6 | 10 | 8 | 25 | nt | nt
Cc1cc(O)c(NC(=O)c2cc([N+](=O)[O-])ccc2Cl)cc1C | -1 | 7 | 2 | 5 | 0 | -10 | nt | nt
COC(=O)Cc1ccc(OC2(C)CCN(Cc3ccc(-c4ccccn4)cc3)C2)cc1 (stereo unspecified) | nt | nt | -2 | 9 | 8 | nt | nt | nt
COc1ccc2c(C)cc(SCC(=O)NC3CCCC3)nc2c1 | nt | nt | 1 | 21 | 6 | nt | nt | nt
O=C(Nc1nc2nc(-c3ccccc3)cc(-c3ccccc3)n2n1)c1ccco1 | 3 | -2 | 43* | 28 | -10 | 22 | 132* | 98*
CCCOc1ccc(N2CC(C(=O)NCCc3ccc(OC)c(OC)c3)CC2=O)cc1 (stereo unspecified) | 1 | 5 | 2 | -8 | -11 | 31 | nt | nt
CC(=O)c1ccc(N2CCN(c3ccc(S(=O)(=O)NCCN(C)C)cc3[N+](=O)[O-])CC2)cc1 | 4 | 4 | -5 | 15 | 11 | 1 | nt | nt
COc1cccc(-c2cnc3cccnn23)c1 | nt | nt | 53* | -3 | -62 | nt | 97* | 69*
O=C1CC(C(=O)N2CCc3ccccc32)CN1c1ccccc1 (stereo unspecified) | -3 | -2 | 0 | -6 | -6 | -17 | nt | nt
CC1(C(=O)Nc2ccc3c(c2)OCCO3)CSCC(=O)N1Cc1ccco1 (stereo unspecified) | nt | nt | nt | nt | 12 | nt | nt | nt
